A number with no mark means an inactive call.
compound: OC1CN(Cc2sccc12)C(=O)CCl; assay: log2 ratio of Biotin-Ahx-Ub-VS probe labelling (compound/DMSO); higher = less target engagement, active = hit call of the paper (q ≤ 0.05, log2 ratio ≤ -1); settings: compound concentration: 50uM; treatment time: 3 h
Protocol: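 Round 2 competitive ABPP in HEK293T lysate. Purified HTC-D2B compounds were tested at 50 and 200 µM for 3 h, followed by Biotin-Ahx-Ub-VS enrichment and diaPASEF LC-MS/MS. Values are the average log2 ratio (compound/DMSO) from an unpaired t-test (n=3 treated, n=26 DMSO).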

Sequence of UniProt Q8N6M0 (Q8N6M0 whole entry): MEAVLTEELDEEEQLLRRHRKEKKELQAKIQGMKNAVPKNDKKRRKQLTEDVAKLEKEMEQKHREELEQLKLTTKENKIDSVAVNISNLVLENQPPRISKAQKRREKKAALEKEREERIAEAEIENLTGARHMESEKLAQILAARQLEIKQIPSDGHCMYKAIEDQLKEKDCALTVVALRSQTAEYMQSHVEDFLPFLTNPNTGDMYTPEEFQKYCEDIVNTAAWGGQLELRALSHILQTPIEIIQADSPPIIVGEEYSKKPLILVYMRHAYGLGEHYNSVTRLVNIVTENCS
Sequence of UniProt Q9Y5T5 (Q9Y5T5 whole entry, looked up): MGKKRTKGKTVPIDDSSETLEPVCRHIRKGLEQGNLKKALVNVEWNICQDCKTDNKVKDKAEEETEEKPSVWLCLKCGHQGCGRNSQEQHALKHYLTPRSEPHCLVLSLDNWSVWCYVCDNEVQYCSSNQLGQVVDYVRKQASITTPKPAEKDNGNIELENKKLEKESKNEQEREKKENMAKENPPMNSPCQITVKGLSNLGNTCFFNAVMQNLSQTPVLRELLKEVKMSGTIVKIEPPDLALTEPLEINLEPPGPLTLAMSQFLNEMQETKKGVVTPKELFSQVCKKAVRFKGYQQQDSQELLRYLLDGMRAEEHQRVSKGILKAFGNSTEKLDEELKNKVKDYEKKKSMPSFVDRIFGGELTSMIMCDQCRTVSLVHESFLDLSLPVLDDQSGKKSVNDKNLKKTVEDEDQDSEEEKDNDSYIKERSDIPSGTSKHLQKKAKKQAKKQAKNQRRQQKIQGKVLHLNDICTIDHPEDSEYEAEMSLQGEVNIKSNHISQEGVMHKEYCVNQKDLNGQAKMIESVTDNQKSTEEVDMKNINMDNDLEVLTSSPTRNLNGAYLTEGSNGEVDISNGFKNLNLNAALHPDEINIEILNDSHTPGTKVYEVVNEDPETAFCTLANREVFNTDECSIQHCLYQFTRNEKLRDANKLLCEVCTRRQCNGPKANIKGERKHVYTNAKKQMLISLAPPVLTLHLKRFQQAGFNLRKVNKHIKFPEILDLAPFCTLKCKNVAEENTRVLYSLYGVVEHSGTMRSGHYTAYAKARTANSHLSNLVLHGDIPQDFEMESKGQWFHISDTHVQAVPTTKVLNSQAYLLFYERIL
Sequence of UniProt P54252 (P54252 whole entry): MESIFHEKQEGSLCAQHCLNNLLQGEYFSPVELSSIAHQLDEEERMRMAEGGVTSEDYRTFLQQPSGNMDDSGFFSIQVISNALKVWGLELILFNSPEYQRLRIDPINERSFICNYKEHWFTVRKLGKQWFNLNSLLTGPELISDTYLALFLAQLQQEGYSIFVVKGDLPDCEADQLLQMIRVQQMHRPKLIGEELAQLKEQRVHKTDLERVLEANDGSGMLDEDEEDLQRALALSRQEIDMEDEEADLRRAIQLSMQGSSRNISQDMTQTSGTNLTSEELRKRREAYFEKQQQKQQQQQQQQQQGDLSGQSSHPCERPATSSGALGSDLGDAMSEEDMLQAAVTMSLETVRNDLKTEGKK
Sequence of UniProt Q5T2D3 (Q5T2D3 whole entry): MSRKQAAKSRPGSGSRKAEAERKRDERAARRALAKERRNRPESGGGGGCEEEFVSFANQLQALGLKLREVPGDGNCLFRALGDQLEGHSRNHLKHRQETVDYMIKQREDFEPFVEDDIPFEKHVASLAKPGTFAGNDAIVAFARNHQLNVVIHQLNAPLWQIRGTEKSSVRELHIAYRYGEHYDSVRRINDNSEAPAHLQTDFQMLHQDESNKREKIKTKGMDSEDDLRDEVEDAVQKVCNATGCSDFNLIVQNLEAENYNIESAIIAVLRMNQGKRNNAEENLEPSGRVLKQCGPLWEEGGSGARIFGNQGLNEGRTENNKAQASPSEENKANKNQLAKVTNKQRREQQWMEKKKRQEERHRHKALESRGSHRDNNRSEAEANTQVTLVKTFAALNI
Sequence of UniProt P62068 (P62068 whole entry): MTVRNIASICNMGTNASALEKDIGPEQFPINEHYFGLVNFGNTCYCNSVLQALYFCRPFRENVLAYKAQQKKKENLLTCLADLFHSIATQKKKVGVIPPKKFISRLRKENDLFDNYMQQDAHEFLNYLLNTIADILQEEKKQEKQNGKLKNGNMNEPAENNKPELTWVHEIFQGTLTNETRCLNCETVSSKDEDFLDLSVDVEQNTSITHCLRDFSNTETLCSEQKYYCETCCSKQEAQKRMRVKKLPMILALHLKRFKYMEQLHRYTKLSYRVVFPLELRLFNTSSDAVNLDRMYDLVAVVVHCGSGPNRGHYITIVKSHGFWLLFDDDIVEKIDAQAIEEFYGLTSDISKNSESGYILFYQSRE
Sequence of UniProt O15372 (O15372 whole entry): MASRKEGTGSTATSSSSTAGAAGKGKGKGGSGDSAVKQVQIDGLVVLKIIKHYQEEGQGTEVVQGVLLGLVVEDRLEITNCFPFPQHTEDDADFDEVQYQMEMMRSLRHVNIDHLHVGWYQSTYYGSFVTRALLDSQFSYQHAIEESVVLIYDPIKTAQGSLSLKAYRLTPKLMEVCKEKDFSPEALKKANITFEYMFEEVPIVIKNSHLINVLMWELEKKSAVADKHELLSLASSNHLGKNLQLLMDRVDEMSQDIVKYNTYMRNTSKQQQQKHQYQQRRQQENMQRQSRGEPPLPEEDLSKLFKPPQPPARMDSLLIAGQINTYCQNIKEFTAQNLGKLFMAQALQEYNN
Sequence of UniProt Q13107 (Q13107 whole entry): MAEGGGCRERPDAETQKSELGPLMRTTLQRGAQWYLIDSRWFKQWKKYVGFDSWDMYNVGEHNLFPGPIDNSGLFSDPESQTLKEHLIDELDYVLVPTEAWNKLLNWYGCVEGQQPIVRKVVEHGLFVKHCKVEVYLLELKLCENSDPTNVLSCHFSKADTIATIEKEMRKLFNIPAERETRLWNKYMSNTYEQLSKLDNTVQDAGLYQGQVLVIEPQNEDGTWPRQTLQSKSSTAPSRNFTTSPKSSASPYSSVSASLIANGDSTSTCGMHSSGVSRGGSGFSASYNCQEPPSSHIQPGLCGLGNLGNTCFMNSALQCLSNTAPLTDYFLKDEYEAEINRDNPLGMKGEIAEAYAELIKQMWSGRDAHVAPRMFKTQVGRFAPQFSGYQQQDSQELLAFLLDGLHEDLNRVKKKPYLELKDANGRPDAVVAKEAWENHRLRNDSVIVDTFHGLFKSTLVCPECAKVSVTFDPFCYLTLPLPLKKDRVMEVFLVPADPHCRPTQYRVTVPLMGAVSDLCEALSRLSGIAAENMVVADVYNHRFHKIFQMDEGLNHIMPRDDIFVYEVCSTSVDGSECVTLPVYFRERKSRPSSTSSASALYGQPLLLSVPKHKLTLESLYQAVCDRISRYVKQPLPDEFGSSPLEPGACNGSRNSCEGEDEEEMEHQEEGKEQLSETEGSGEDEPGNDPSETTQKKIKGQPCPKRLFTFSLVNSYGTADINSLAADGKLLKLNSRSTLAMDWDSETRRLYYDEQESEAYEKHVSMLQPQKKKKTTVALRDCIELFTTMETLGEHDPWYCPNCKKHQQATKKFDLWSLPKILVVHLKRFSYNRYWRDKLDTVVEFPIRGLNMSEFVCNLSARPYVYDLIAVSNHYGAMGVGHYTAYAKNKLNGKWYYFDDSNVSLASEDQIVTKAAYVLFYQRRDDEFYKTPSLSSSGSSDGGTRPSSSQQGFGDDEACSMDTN
Sequence of UniProt Q5VVQ6 (Q5VVQ6 whole entry): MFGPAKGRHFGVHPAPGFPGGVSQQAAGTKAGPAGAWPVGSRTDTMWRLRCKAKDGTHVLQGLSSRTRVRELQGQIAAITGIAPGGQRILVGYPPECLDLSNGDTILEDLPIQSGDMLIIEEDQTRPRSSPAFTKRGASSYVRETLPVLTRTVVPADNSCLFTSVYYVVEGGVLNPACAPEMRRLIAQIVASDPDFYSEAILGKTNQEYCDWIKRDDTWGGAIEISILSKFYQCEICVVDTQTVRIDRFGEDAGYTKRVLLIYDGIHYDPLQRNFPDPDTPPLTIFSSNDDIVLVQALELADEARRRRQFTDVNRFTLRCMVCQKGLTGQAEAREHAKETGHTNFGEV
Sequence of UniProt Q8TE49 (Q8TE49 whole entry): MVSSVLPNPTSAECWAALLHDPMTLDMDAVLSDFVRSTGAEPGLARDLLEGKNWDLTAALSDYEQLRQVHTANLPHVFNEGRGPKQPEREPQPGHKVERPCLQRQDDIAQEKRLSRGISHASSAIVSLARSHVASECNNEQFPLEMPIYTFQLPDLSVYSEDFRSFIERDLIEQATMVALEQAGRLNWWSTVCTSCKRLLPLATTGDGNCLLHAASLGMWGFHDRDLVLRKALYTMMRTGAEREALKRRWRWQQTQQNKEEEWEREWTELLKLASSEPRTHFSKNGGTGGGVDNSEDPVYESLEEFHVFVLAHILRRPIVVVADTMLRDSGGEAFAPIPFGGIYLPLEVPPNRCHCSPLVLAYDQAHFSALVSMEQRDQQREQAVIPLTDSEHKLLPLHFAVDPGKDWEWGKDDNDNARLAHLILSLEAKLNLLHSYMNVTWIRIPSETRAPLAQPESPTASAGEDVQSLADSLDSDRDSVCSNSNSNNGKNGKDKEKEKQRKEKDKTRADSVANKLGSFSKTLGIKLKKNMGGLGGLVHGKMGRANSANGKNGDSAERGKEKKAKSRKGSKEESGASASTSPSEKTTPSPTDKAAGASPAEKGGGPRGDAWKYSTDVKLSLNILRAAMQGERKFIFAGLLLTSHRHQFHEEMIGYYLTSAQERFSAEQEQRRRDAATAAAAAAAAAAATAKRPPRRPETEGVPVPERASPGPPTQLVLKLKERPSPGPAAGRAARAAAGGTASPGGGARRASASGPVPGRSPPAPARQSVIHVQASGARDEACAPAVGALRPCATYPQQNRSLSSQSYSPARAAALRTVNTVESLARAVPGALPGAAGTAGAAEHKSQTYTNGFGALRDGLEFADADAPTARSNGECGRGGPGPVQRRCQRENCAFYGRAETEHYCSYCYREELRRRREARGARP

Target	log2 ratio of Biotin-Ahx-Ub-VS probe labelling
PRPF8 (UniProt Q6P2Q9)	0.0584
USP4 (UniProt Q13107)	-0.154
OTUD6B (UniProt Q8N6M0)	-0.139
ATXN3 (UniProt P54252)	-0.216
EIF3F (UniProt O00303)	-0.0817
USP54 (UniProt Q70EL1)	0.561
UniProt Q5T2D3	-0.17
EIF3H (UniProt O15372)	-0.189
USP9X (UniProt Q93008)	0.00293
ALG13 (UniProt Q9NP73)	0.00409
YOD1 (UniProt Q5VVQ6)	-0.198
COPS5 (UniProt Q92905)	0.136
OTUD4 (UniProt Q01804)	-0.695
USP46 (UniProt P62068)	-0.289
USP10 (UniProt Q14694)	-0.166
USP16 (UniProt Q9Y5T5)	-0.903
USP5 (UniProt P45974)	0.084
USP7 (UniProt Q93009)	-0.155
UniProt Q9P2H5	-0.029
UniProt Q8TE49	-1.87 (active)

same assay, conditions: compound concentration: 200uM; treatment time: 3 h

Target	log2 ratio of Biotin-Ahx-Ub-VS probe labelling
PRPF8 (UniProt Q6P2Q9)	0.0922
USP4 (UniProt Q13107)	0.0977
OTUD6B (UniProt Q8N6M0)	-0.239
ATXN3 (UniProt P54252)	-0.0796
EIF3F (UniProt O00303)	0.103
USP54 (UniProt Q70EL1)	-0.559
UniProt Q5T2D3	-0.0768
EIF3H (UniProt O15372)	-0.0524
USP9X (UniProt Q93008)	-0.116
ALG13 (UniProt Q9NP73)	-0.0817
YOD1 (UniProt Q5VVQ6)	-0.139
COPS5 (UniProt Q92905)	-0.0875
OTUD4 (UniProt Q01804)	-1.48 (active)
USP46 (UniProt P62068)	-0.565
USP10 (UniProt Q14694)	-0.00161
USP16 (UniProt Q9Y5T5)	-0.0352
USP5 (UniProt P45974)	0.198
USP7 (UniProt Q93009)	-0.426
UniProt Q9P2H5	-0.0467
UniProt Q8TE49	-2.68 (active)

Reference: the supplement of paper PMC11732987, “Enantioselective OTUD7B fragment discovery through chemoproteomics screening and high-throughput optimisation” (Communications Chemistry, 2025)
